Source: ChEMBL document CHEMBL4513149, “CO-ADD screening of MMV (CH) - MMV compounds” (2021)
Potency and affinity values are given separately.

What was measured:
Staphylococcus aureus = conditions: Concentration 20 uM; ASSAY_TEST Inhibition of Bacterial Growth; detection method Absorption (OD600); MEDIA CAMHB; plate type 384well; NBS; CORNING #3640; time 18 hr
Escherichia coli = conditions: Concentration 20 uM; ASSAY_TEST Inhibition of Bacterial Growth; detection method Absorption (OD600); MEDIA CAMHB; plate type 384well; NBS; CORNING #3640; time 18 hr

SMILES	Inhibition (Staphylococcus aureus) [%]	Inhibition (Escherichia coli) [%]
COc1ccc(C2(C(=O)Nc3ccc(Br)cc3)CCCC2)cc1	18.94	6.87
Cl.NCC(c1cccs1)S(=O)(=O)c1ccccc1 (stereo unspecified)	11.05	-0.69
O=C(NCCN1CCCC1)c1cc(NCCN2CCOCC2)nc2ccc(Cl)cc12	22.71	6.99
COc1ccc(-c2nn(C(C)C)c3ncnc(N)c23)cc1OC	14.97	-0.52
Cc1nnc(NCc2cccc(Cl)c2)c2ccccc12	21.63	9.19
Cc1ccccc1CN1CCC(O)(c2ccc(Cl)c(C(F)(F)F)c2)CC1	17.37	4.77
CC(C)(C)OC(=O)N1CCC(Cn2nc(-c3cnc4ccccc4c3)c3c(N)ncnc32)CC1	18.54	10.38
CCC(=O)Nc1ccccc1C(=O)Nc1ccccn1	18.51	10.48
O=C(C1CCN(c2nnnn2-c2ccccc2)CC1)N1CCc2ccccc2C1	18.44	5.61
O=C1[C@@H](Oc2ccccc2)[C@@H](c2ccc(Cl)cc2)N1CCn1cnc2c(NCc3ccccc3)ncnc21	-4.13	1.08
O=C(NCc1nnc2n1CCCCC2)c1ccc(-c2ccc(F)cc2)o1	15.64	7.05
Cc1cccc(-c2nc(Nc3ccncn3)c3sccc3n2)n1	21.43	8.12
O=C(NC1CC1)c1ccc(CSCc2ccccc2Cl)o1	11.19	-1.44
c1ccc(Oc2ccc(-c3cc(N4CCOCC4)[nH]n3)cc2)cc1	17.8	4.28
C[C@H](c1ccc2c(c1)CCCC2)N(C)c1ncc2c(N)nc(N)nc2n1	64.04	11.2
CC1=Nc2ccc(Cl)cc2C(O)(c2ccc(C)cc2)N1CCN1CCCCC1 (stereo unspecified)	19.52	11.5
CC(C)(C)n1nc(Cc2cccc3ccccc23)c2c(N)ncnc21	2.05	-5.14

SMILES	Inhibition (Staphylococcus aureus) [%]	Inhibition (Escherichia coli) [%]
Cc1cc(C)cc(COc2ccc3c(C)c(CCC(=O)O)c(=O)oc3c2C)c1	19.34	4.13
OCc1ccc(-c2cncc(Nc3cccc(Cl)c3)c2)cc1	14.66	10.9
N#Cc1nc(-c2ccccc2F)oc1NCCc1ccccc1	7.55	2.58
Cc1cc(Nc2ccc(C(F)(F)F)cc2)n2ccnc2n1	20.89	9.89
O=C(NC1CCN(c2ccnc3ccccc23)C1)c1cccc(C(F)(F)F)c1 (stereo unspecified)	10.7	9.38
O=C(C1CCCCC1)N1CC(=O)N2CCc3ccccc3C2C1 (stereo unspecified) [PRAZIQUANTEL]	18.11	6.83
c1ccc(Oc2ccc(-c3cc(CN4CCOCC4)[nH]n3)cc2)cc1	15.12	2.47
COc1cncc(-c2cncc(N3CCN(c4ccncc4)CC3)n2)c1	18.85	13.61
COc1ccc(-c2nnc3ccc(-c4cccc(C(C)C)c4)cn23)cc1OC	5.54	12.18
COC(=O)c1cccc2oc(-c3cccc(OC)c3NC(=O)c3cc(-c4ccccc4)on3)nc12	11.44	4.98
O=C(Nc1nc(-c2ccccn2)cs1)c1cncn1-c1ccccc1	8.38	5.73
CC(=O)N(CCN(C(=O)c1ccc(F)cc1)c1ccccc1)c1ccccc1	12.64	5.32
Cc1ccc2nc(Cl)c(CNCc3cccs3)cc2c1	2.71	-1.94
CC(C)/N=c1\cc2n(-c3ccc(Cl)cc3)c3ccccc3nc-2cc1Nc1ccc(Cl)cc1 [CLOFAZIMINE]	59.44	9.66
O=C(C1CCN(c2nnc(-n3cccc3)s2)CC1)N1CCC(Cc2ccccc2)CC1	17.77	6.98
CCC(C)NC(=O)c1ccc(NC(=O)C2(c3ccccc3)CCCC2)cc1 (stereo unspecified)	13.32	-4.39
